Data taken from the supplement of paper PMC6279402.
± gives the standard deviation of the averaged measurements.

Tested on: A549
Test: relative viability (normalised to negative control = 1, bortezomib = 0) (fraction); higher = less cytotoxic
Conditions: inflammatory serum-free RHB-A with cytokines + LPS; 5 d + 24 h CellTiter-Blue; compound 30 nM; GSK126 pretreatment: none (vehicle)

**Q.** How did the relative viability turn out when `CNC(=O)c1cc(Oc2ccc(NC(=O)Nc3cc(C(C)(C)C)nn3-c3ccc4ncccc4c3)c(F)c2)ccn1` [DCC-2036 (Rebastinib)] was run?
**A.** 1.35 ± 0.12

**Q.** With `Cn1cc(-c2ccc3nnc(C(F)(F)c4ccc5ncccc5c4)n3n2)cn1` as the compound, how does the relative viability read?
**A.** 0.904 ± 0.029

**Q.** With `CC1(COc2ccc3c(c2)ncn3-c2ccc3cccc(N4CCC(N)CC4)c3n2)COC1` as the compound, how does the relative viability read?
**A.** 0.966 ± 0.12

**Q.** Which relative viability does the source give for `CC(C)(C)c1cc(NC(=O)Nc2ccc(-c3cn4c(n3)sc3cc(OCCN5CCOCC5)ccc34)cc2)no1` here?
**A.** 0.898 ± 0.068

**Q.** With `Cc1[nH]nc2ccc(-c3cncc(OC[C@@H](N)Cc4ccccc4)c3)cc12` as the compound, how does the relative viability read?
**A.** 0.766 ± 0.094

**Q.** For `CN(C)Cc1cccc(N=C(c2ccccc2)c2c(O)[nH]c3cc(C(N)=O)ccc23)c1`, which relative viability is on record?
**A.** 0.911 ± 0.16

**Q.** For `CC(C)n1nc(-c2cc3cc(O)ccc3[nH]2)c2c(N)ncnc21`, which relative viability is on record?
**A.** 0.751 ± 0.032

**Q.** For `C[C@]12CC[C@@H]3c4ccc(O)cc4C[C@@H](CCCCCCCCC[S+]([O-])CCCC(F)(F)C(F)(F)F)[C@H]3[C@@H]1CC[C@@H]2O` (stereo partly drawn) [Fulvestrant], which relative viability is on record?
**A.** 0.836 ± 0.039

**Q.** How did the relative viability turn out when `N#CC(=C(/N)Sc1ccccc1N)/C(C#N)=C(/N)Sc1ccccc1N` was run?
**A.** 0.825 ± 0.11

**Q.** With `CN(C)C/C=C/C(=O)Nc1cc2c(Nc3ccc(F)c(Cl)c3)ncnc2cc1O[C@H]1CCOC1` [BIBW2992; BIBW2992(Tovok)] as the compound, how does the relative viability read?
**A.** 0.374 ± 0.028

**Q.** For `Cc1cc(Nc2nc(N[C@@H](C)c3ncc(F)cn3)ncc2Cl)[nH]n1`, which relative viability is on record?
**A.** 0.872 ± 0.08

**Q.** Which relative viability does the source give for `Nc1ncnc2c1c(-c1cnc3[nH]ccc3c1)nn2C1CCCC1` here?
**A.** 0.797 ± 0.071

**Q.** With `CC[C@H](CO)Nc1nc(NCc2ccccc2)c2ncn(C(C)C)c2n1` [ROSCOVITINE; Roscovitine(CYC202); Roscovitine] as the compound, how does the relative viability read?
**A.** 0.873 ± 0.12
